Results as given in PubChem BioAssay AID720650 (Broad Institute, 2013).
Activity calls are given as the source filed them. No rule for the calls is given here.

Experiment: Biochemical counterscreen for C difficile toxins, absence of UDPG, inhibitor dose response (AID 720650)
Details: series mostly up to 19.5 µM; activity change, negative = inhibition: at the top concentration

SMILES	activity change, negative = inhibition	AC50
COc1ccc(CNC(=O)c2cc3c(s2)CN(Cc2ccccc2)C3)cc1	-2.76% (inactive)	
Cc1ccc(-c2cc(C(=O)NNC(=O)c3csc(N4CCOCC4)n3)c3ccccc3n2)cc1	8.62% (inactive)	
C[C@@H]1CN([C@@H](C)CO)S(=O)(=O)c2ccc(C#Cc3ccncc3)cc2O[C@H]1CN(C)C(=O)C1CC1	-4.95% (inactive)	
Cc1csc(N=Nc2ccc(N(C)C)cc2)[n+]1[O-]		> 39 µM (inactive)
COc1ccccc1/C=C/c1onc(C)c1S(=O)(=O)N1CCC(C(=O)NC2CCCCCC2)CC1	-15.8% (inactive)	
COC1=C/C(=C/c2c(N)n3nc(CC(=O)N4CCOCC4)sc3nc2=O)C=CC1=O	0.548% (inactive)	
CCc1ccccc1NC(=O)CN1CCN(CC(=O)NCc2ccc(Cl)cc2)CC1	5.72% (inactive)	
CC(C)=CCOc1c2occc2cc2ccc(=O)oc12		> 39 µM (inactive)
